Data on 34 molecules can be found in article PMC9911399, “Two distinct binding modes provide the RNA-binding protein RbFox with extraordinary sequence specificity”.

T1: RBFOX1 RRM (Homo sapiens, UniProt Q9NWB1 109-208)
T1 sequence: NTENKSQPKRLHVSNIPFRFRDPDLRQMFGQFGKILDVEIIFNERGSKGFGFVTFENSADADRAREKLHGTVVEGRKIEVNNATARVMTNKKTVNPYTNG

B1: AUUCACC (DNA:RNA)
RNA: GGGAGACCGGAAUUCAGAUUGUCCAUUCACCUUAAAUCCCGUCGUAGCCACCA
DNA 1: CAATCTGAATTCCGGTCTCCC
DNA 2: TGGTGGCTACGACGGGATT
B2: GAGUUGU (DNA:RNA)
RNA: GGGAGACCGGAAUUCAGAUUGUCCGAGUUGUUUAAAUCCCGUCGUAGCCACCA
DNA 1: CAATCTGAATTCCGGTCTCCC
DNA 2: TGGTGGCTACGACGGGATT
B3: CAACGAU (DNA:RNA)
RNA: B2 RNA with G25C, G27A, U28C, U29G, G30A
DNA 1: CAATCTGAATTCCGGTCTCCC
DNA 2: TGGTGGCTACGACGGGATT
B4: AACCAAC (DNA:RNA)
RNA: B1 RNA with U26A, U27C, C30A
DNA 1: CAATCTGAATTCCGGTCTCCC
DNA 2: TGGTGGCTACGACGGGATT
B5: GAAACCA (DNA:RNA)
RNA: B2 RNA with G27A, U28A, U29C, G30C, U31A
DNA 1: CAATCTGAATTCCGGTCTCCC
DNA 2: TGGTGGCTACGACGGGATT
B6: UUUAAUU (DNA:RNA)
RNA: B1 RNA with A25U, C28A, C30U, C31U
DNA 1: CAATCTGAATTCCGGTCTCCC
DNA 2: TGGTGGCTACGACGGGATT
B7: CUGAUGU (DNA:RNA)
RNA: B2 RNA with G25C, A26U, U28A
DNA 1: CAATCTGAATTCCGGTCTCCC
DNA 2: TGGTGGCTACGACGGGATT
B8: GUGCAUA (DNA:RNA)
RNA: B1 RNA with A25G, U27G, C30U, C31A
DNA 1: CAATCTGAATTCCGGTCTCCC
DNA 2: TGGTGGCTACGACGGGATT
B9: GUGCAUG (DNA:RNA)
RNA: B1 RNA with A25G, U27G, C30U, C31G
DNA 1: CAATCTGAATTCCGGTCTCCC
DNA 2: TGGTGGCTACGACGGGATT
B10: UUGCAUA (DNA:RNA)
RNA: B1 RNA with A25U, U27G, C30U, C31A
DNA 1: CAATCTGAATTCCGGTCTCCC
DNA 2: TGGTGGCTACGACGGGATT
B11: UUGCAAA (DNA:RNA)
RNA: B1 RNA with A25U, U27G, C30A, C31A
DNA 1: CAATCTGAATTCCGGTCTCCC
DNA 2: TGGTGGCTACGACGGGATT
B12: UUGCAUG (DNA:RNA)
RNA: B1 RNA with A25U, U27G, C30U, C31G
DNA 1: CAATCTGAATTCCGGTCTCCC
DNA 2: TGGTGGCTACGACGGGATT
B13: GUGCAAG (DNA:RNA)
RNA: B1 RNA with A25G, U27G, C30A, C31G
DNA 1: CAATCTGAATTCCGGTCTCCC
DNA 2: TGGTGGCTACGACGGGATT
B14: UUGCAAG (DNA:RNA)
RNA: B1 RNA with A25U, U27G, C30A, C31G
DNA 1: CAATCTGAATTCCGGTCTCCC
DNA 2: TGGTGGCTACGACGGGATT
B15: UUGCAUC (DNA:RNA)
RNA: B1 RNA with A25U, U27G, C30U
DNA 1: CAATCTGAATTCCGGTCTCCC
DNA 2: TGGTGGCTACGACGGGATT
B16: GUGCAUC (DNA:RNA)
RNA: B1 RNA with A25G, U27G, C30U
DNA 1: CAATCTGAATTCCGGTCTCCC
DNA 2: TGGTGGCTACGACGGGATT
B17: CCUGUAG (DNA:RNA)
RNA: B1 RNA with A25C, U26C, C28G, A29U, C30A, C31G
DNA 1: CAATCTGAATTCCGGTCTCCC
DNA 2: TGGTGGCTACGACGGGATT
B18: UCGAGAU (DNA:RNA)
RNA: B2 RNA with G25U, A26C, U28A, U29G, G30A
DNA 1: CAATCTGAATTCCGGTCTCCC
DNA 2: TGGTGGCTACGACGGGATT
B19: UGCACCC (DNA:RNA)
RNA: B1 RNA with A25U, U26G, U27C, C28A, A29C
DNA 1: CAATCTGAATTCCGGTCTCCC
DNA 2: TGGTGGCTACGACGGGATT
B20: CUGCACG (DNA:RNA)
RNA: B1 RNA with A25C, U27G, C31G
DNA 1: CAATCTGAATTCCGGTCTCCC
DNA 2: TGGTGGCTACGACGGGATT
B21: CUGCACC (DNA:RNA)
RNA: B1 RNA with A25C, U27G
DNA 1: CAATCTGAATTCCGGTCTCCC
DNA 2: TGGTGGCTACGACGGGATT
B22: UGCCACG (DNA:RNA)
RNA: B1 RNA with A25U, U26G, U27C, C31G
DNA 1: CAATCTGAATTCCGGTCTCCC
DNA 2: TGGTGGCTACGACGGGATT
B23: UGCACGU (DNA:RNA)
RNA: B2 RNA with G25U, A26G, G27C, U28A, U29C
DNA 1: CAATCTGAATTCCGGTCTCCC
DNA 2: TGGTGGCTACGACGGGATT
B24: UGCACCG (DNA:RNA)
RNA: B1 RNA with A25U, U26G, U27C, C28A, A29C, C31G
DNA 1: CAATCTGAATTCCGGTCTCCC
DNA 2: TGGTGGCTACGACGGGATT
B25: GUAUAGC (DNA:RNA)
RNA: B1 RNA with A25G, U27A, C28U, C30G
DNA 1: CAATCTGAATTCCGGTCTCCC
DNA 2: TGGTGGCTACGACGGGATT
B26: GGGGUUC (DNA:RNA)
RNA: B2 RNA with A26G, U28G, G30U, U31C
DNA 1: CAATCTGAATTCCGGTCTCCC
DNA 2: TGGTGGCTACGACGGGATT
B27: GUGCGGG (DNA:RNA)
RNA: B2 RNA with A26U, U28C, U29G, U31G
DNA 1: CAATCTGAATTCCGGTCTCCC
DNA 2: TGGTGGCTACGACGGGATT
B28: GGGUUUC (DNA:RNA)
RNA: B2 RNA with A26G, G30U, U31C
DNA 1: CAATCTGAATTCCGGTCTCCC
DNA 2: TGGTGGCTACGACGGGATT
B29: GGGUUCG (DNA:RNA)
RNA: B2 RNA with A26G, G30C, U31G
DNA 1: CAATCTGAATTCCGGTCTCCC
DNA 2: TGGTGGCTACGACGGGATT
B30: GCGGGGG (DNA:RNA)
RNA: B2 RNA with A26C, U28G, U29G, U31G
DNA 1: CAATCTGAATTCCGGTCTCCC
DNA 2: TGGTGGCTACGACGGGATT
B31: UUCCGGG (DNA:RNA)
RNA: B1 RNA with A25U, U27C, A29G, C30G, C31G
DNA 1: CAATCTGAATTCCGGTCTCCC
DNA 2: TGGTGGCTACGACGGGATT
B32: GGGUUCC (DNA:RNA)
RNA: B2 RNA with A26G, G30C, U31C
DNA 1: CAATCTGAATTCCGGTCTCCC
DNA 2: TGGTGGCTACGACGGGATT
B33: GGGUUCU (DNA:RNA)
RNA: B2 RNA with A26G, G30C
DNA 1: CAATCTGAATTCCGGTCTCCC
DNA 2: TGGTGGCTACGACGGGATT
B34: CGGGUUC (DNA:RNA)
RNA: B2 RNA with G25C, A26G, U28G, G30U, U31C
DNA 1: CAATCTGAATTCCGGTCTCCC
DNA 2: TGGTGGCTACGACGGGATT

Positions count from the first letter of the chain named. Whole data set: some 16,000 sequences, median “ka relative to ugcaugu” near 0.0091, cut for the highest 2% near 0.032. This is one part of a sample in which the highest values are shown more often than they occur.

This assay addresses T1, RBFOX1 RRM. Kind of assay: EMSA; HiTS-Eq, 1 nM pool, 10 min; buffer printed only for the single-RNA assays: 10 mM Tris pH 7.5, 150 mM NaCl, 3.4 mM EDTA, 0.001% NP-40, 30 C. Particulars: tags: His6 N-terminal (pET28a); label: 5' 32P. The gist of the method:
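A pool of RNA with 7 randomized nucleotides, 5′-radiolabelled and with DNA-annealed flanks, was equilibrated at 1 nM for 10 min in 50 µL with purified RbFox RRM, wild type or mutant, across increasing protein concentrations. Free RNA was separated by 8% native PAGE, excised, reverse-transcribed, barcoded by PCR and sequenced. Relative association constants were obtained from read-count changes of each RNA species versus the control reaction and normalised to the cognate motif.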
As for B1, the binding signal was 0.00129 KA relative to UGCAUGU.
Under B2 stands 0.0179 KA relative to UGCAUGU.
B3: the binding signal is 0.00177 KA relative to UGCAUGU.
As for B4, the binding signal was 0.000641 KA relative to UGCAUGU.
Under B5 stands 0.00223 KA relative to UGCAUGU; under B6, 0.00658 KA relative to UGCAUGU.
Next, B7: 0.0201 KA relative to UGCAUGU.
As for B8, the binding signal was 0.0221 KA relative to UGCAUGU.
For the molecule B9, the binding signal was 1 KA relative to UGCAUGU.
Under B10 stands 0.0139 KA relative to UGCAUGU; under B11, 0.0109 KA relative to UGCAUGU; under B12, 1 KA relative to UGCAUGU.
Turning to B13, the binding signal is 0.0274 KA relative to UGCAUGU.
Turning to B14, the binding signal is 0.0333 KA relative to UGCAUGU.
Consider B15, for which the binding signal was 0.022 KA relative to UGCAUGU.
Under B16 stands 0.0315 KA relative to UGCAUGU.
Next, B17: 0.00969 KA relative to UGCAUGU; B18: 0.00776 KA relative to UGCAUGU; B19: 0.0142 KA relative to UGCAUGU.
As to B20, the binding signal was 0.616 KA relative to UGCAUGU.
Under B21 stands 0.0128 KA relative to UGCAUGU.
For B22, the binding signal is 0.0198 KA relative to UGCAUGU.
Under B23 stands 0.514 KA relative to UGCAUGU; under B24, 0.0145 KA relative to UGCAUGU.
For the molecule B25, the binding signal is 0.00925 KA relative to UGCAUGU.
As for B26, the binding signal was 0.0437 KA relative to UGCAUGU.
Next, B27: 0.0167 KA relative to UGCAUGU.
With B28, the binding signal is 0.0237 KA relative to UGCAUGU.
Consider B29, for which the binding signal is 0.026 KA relative to UGCAUGU.
On to B30, for which the binding signal was 0.0269 KA relative to UGCAUGU.
In the case of B31, the binding signal is 0.00531 KA relative to UGCAUGU.
Consider B32, for which the binding signal was 0.0348 KA relative to UGCAUGU.
Next, B33: 0.0166 KA relative to UGCAUGU; B34: 0.0418 KA relative to UGCAUGU.
